Assay [1] addresses human Vitamin D Receptor (VDR), VDR (gene 7421) (UniProt P11473). Description: ATG_VDR_TRANS: Attagene TRANS-FACTORIAL HepG2 Assay for human Vitamin D Receptor (VDR) (AID 2283022; active = hit-call score of the fitted dose curve at least 0.9, where 1 is the maximum). In short, it runs like this:
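Transactivation by an exogenous VDR-Gal4 chimera in transiently transfected HepG2 cells was measured as reporter transcript level 24 hours after chemical treatment. RT-PCR products were analysed by capillary electrophoresis and fitted in the positive direction relative to DMSO.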

The target in assay [2] is human Thyroid Receptor alpha (THRa1), THRA (gene 7067) (UniProt P10827). Description: ATG_THRa1_TRANS: Attagene TRANS-FACTORIAL HepG2 Assay for human Thyroid Receptor alpha (THRa1) (AID 2283014; active = hit-call score of the fitted dose curve at least 0.9, where 1 is the maximum). In a few lines: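 Transcripts from GAL4-UAS-driven reporters, measured after 24 h compound exposure by RT-PCR plus capillary electrophoresis of 6-FAM-labeled fragments, were fitted for gain of signal relative to DMSO. Cells: transiently transfected HepG2 expressing NR-Gal4 chimeras.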
Sequence of human Thyroid Receptor alpha (THRa1), THRA (gene 7067) (P10827 whole entry, looked up, the tested form may be a part): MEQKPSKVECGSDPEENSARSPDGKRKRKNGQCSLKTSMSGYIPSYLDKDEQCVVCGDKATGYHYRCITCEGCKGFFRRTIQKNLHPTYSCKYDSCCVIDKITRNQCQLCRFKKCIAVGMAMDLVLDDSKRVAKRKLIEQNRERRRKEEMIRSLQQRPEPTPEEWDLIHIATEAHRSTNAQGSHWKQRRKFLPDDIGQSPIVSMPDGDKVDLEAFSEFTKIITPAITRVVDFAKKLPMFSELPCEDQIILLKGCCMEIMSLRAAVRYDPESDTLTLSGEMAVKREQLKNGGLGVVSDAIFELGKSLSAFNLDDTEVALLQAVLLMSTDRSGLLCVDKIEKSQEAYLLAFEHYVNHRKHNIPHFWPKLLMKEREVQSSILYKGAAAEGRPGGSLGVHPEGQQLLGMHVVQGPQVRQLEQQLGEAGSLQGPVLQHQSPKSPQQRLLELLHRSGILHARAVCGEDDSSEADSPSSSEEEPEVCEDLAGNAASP

Read-out in assay [3]: E-selectin (Homo sapiens) (UniProt P16581)
Description: BSK_3C_Eselectin: BioMAP Diversity Plus: 3C Assay for Eselectin Biomarker Activity (AID 2283015).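 Note: cell surface E-selectin protein quantified by ELISA 24 h after dosing.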 To be noted: primary human endothelial cells (HUVEC); actives raise or lower the signal. In short, it runs like this: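 E-selectin ELISA readout, fitted bidirectionally relative to DMSO, taken 24 h post-dosing in HUVEC cultures of the 3C system. Overt cytotoxicity tracked with sulforhodamine B staining of parallel wells.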

Read-out in assay [4]: Interleukin-1 alpha (IL1a), IL1A (gene 3552)
Description: BSK_BE3C_IL1a: BioMAP Diversity Plus: BE3C Assay for Interleukin-1 alpha (IL1a) Biomarker Activity (AID 2283016). To be noted: primary human bronchial epithelial cells; actives raise or lower the signal. In short, it runs like this:
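ELISA read-out of IL-1a from human lung bronchial epithelial primary cells, 24 h post-dose. Gain or loss of signal fitted relative to DMSO negative control.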

Read-out in assay [5]: Monocyte Chemoattractant Protein-1 (MCP1), CCL2 (gene 6347)
Nature of the assay: BSK_3C_MCP1: BioMAP Diversity Plus: 3C Assay for Monocyte Chemoattractant Protein-1 (MCP1) Biomarker Activity (AID 2283017). To be noted: primary human endothelial cells (HUVEC); actives raise or lower the signal. In short, it runs like this: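 MCP-1 was measured by ELISA 24 h after dosing in primary HUVEC 3C cultures and fitted in both directions relative to DMSO; cytotoxicity was checked by SRB total-protein staining in parallel wells.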

Read-out in assay [6]: Monocyte Chemoattractant Protein-1 (MCP1), CCL2 (gene 6347)
Nature of the assay: BSK_4H_MCP1: BioMAP Diversity Plus: 4H Assay for Monocyte Chemoattractant Protein-1 (MCP1) Biomarker Activity (AID 2283018). The note with it: primary human endothelial cells (HUVEC); actives raise or lower the signal. In short, it runs like this:
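HUVEC primary cells, 24 h post-dose, MCP-1 by ELISA. Gain or loss of signal fitted bidirectionally vs DMSO baseline. Cytotoxicity: SRB stain (0.1% after 10% TCA fixation), read 560 nm, parallel cultures.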

Read-out in assay [7]: Human Leukocyte Antigen - DR isotype (HLADR), HLA-DRA (gene 3122)
Description: BSK_3C_HLADR: BioMAP Diversity Plus: 3C Assay for Human Leukocyte Antigen - DR isotype (HLADR) Biomarker Activity (AID 2283019).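 Note: ELISA of cell-surface HLA-DR on HUVEC 24 h after dosing.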 The note with it: primary human endothelial cells (HUVEC); actives raise or lower the signal. In a few lines: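 Bidirectional fitting against DMSO was applied to the HLA-DR ELISA signal from human umbilical vein endothelial cells, 24 h post-dose. Cytotoxicity came from parallel SRB total-protein staining; 3C proliferation was counted by SRB at 48 h.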

Read-out in assay [8]: Interleukin-8 (IL8), CXCL8 (gene 3576)
Nature of the assay: BSK_3C_IL8: BioMAP Diversity Plus: 3C Assay for Interleukin-8 (IL8) Biomarker Activity (AID 2283020). The note with it: primary human endothelial cells (HUVEC); actives raise or lower the signal. In a few lines:
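HUVEC, 3C stimulation; 24 h compound exposure; IL-8 read by ELISA; gain or loss of signal fitted relative to DMSO control.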

Read-out in assay [9]: Monokine induced gamma interferon (MIG), CXCL9 (gene 4283)
Description: BSK_3C_MIG: BioMAP Diversity Plus: 3C Assay for Monokine induced gamma interferon (MIG) Biomarker Activity (AID 2283021). The note with it: primary human endothelial cells (HUVEC); actives raise or lower the signal. In short, it runs like this: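 HUVEC, 3C system; 24 h chemical exposure; MIG by ELISA; bidirectional fit vs DMSO baseline.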

Assay [10] can be described thus: BSK_3C_SRB: Viability Assessment in the BioMAP Diversity Plus: 3C Assay (AID 2283023).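 Note: fitted both ways against DMSO so a hit may be signal rise or drop.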 The note with it: primary human endothelial cells (HUVEC). In a few lines:
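Cytotoxicity readout in parallel HUVEC 3C cultures: after 24 h compound exposure, cells fixed with 10% TCA, stained with 0.1% SRB and read at 560 nm. Gain or loss relative to DMSO fitted.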

Read-out in assay [11]: Matrix Metallopeptidase 1 (MMP1), MMP1 (gene 4312)
Nature of the assay: BSK_BE3C_MMP1: BioMAP Diversity Plus: BE3C Assay for Matrix Metallopeptidase 1 (MMP1) Biomarker Activity (AID 2283024). The note with it: primary human bronchial epithelial cells; actives raise or lower the signal. In short, it runs like this:
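ELISA read-out of MMP1 in human lung bronchial epithelial primary cultures, 24 h post-dose; bidirectional curve fit vs DMSO baseline, gain or loss of signal scored.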

Assay [12] can be described thus: BSK_3C_Vis: BioMAP Diversity Plus: 3C Assay for Morphology Visualization (AID 2283025).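 Note: fitted both ways so gain or loss versus DMSO counts.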 To be noted: primary human endothelial cells (HUVEC). In a few lines:
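HUVEC, 3C system; light microscopy of morphology at 24 h post-dose. Bidirectional fit vs DMSO baseline. Secondary readout, background-control function.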

Read-out in assay [13]: Pselectin, SELP (gene 6403)
Description: BSK_4H_Pselectin: BioMAP Diversity Plus: 4H Assay for Pselectin Biomarker Activity (AID 2283026). To be noted: primary human endothelial cells (HUVEC); actives raise or lower the signal. In a few lines: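 HUVEC, 24 h chemical exposure; P-selectin read by ELISA. Bidirectional curve fit vs DMSO baseline; gain or loss of signal scored.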

Assay [14] is described as follows: BSK_BE3C_SRB: Viability Assessment in the BioMAP Diversity Plus: BE3C Assay (AID 2283028). The note with it: primary human bronchial epithelial cells. In short, it runs like this: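 Cytotoxicity read-out: SRB (0.1%) staining of TCA-fixed (10%) human lung bronchial epithelial cells, absorbance 560 nm, 24 h post-dosing. Curves fitted both directions relative to DMSO.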

Read-out in assay [15]: Thrombomodulin, THBD (gene 7056)
Nature of the assay: BSK_3C_Thrombomodulin: BioMAP Diversity Plus: 3C Assay for Thrombomodulin Biomarker Activity (AID 2283029). To be noted: primary human endothelial cells (HUVEC); actives raise or lower the signal. In short, it runs like this: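 HUVEC, 3C conditions; compound 24 h; thrombomodulin by ELISA; bidirectional curve fit vs DMSO baseline; parallel SRB total-protein staining for cytotoxicity.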

Read-out in assay [16]: Urokinase-type plasminogen activator receptor (uPAR), PLAUR (gene 5329)
Nature of the assay: BSK_4H_uPAR: BioMAP Diversity Plus: 4H Assay for Urokinase-type plasminogen activator receptor (uPAR) Biomarker Activity (AID 2283030). To be noted: primary human endothelial cells (HUVEC); actives raise or lower the signal. In short, it runs like this: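 uPAR level read by ELISA on HUVEC cultures (BioMAP 4H) 24 h post-dosing, analyzed for gain or loss relative to DMSO. Parallel SRB staining assessed overt cytotoxicity.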

Read-out in assay [17]: Vascular endothelial growth factor receptor 2 (Homo sapiens) (UniProt P35968)
Nature of the assay: BSK_4H_VEGFRII: BioMAP Diversity Plus: 4H Assay for Vascular endothelial growth factor receptor 2 (VEGFR2) Biomarker Activity (AID 2283031). The note with it: primary human endothelial cells (HUVEC); actives raise or lower the signal. In short, it runs like this:
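Measured by ELISA after 24 h of compound treatment: VEGFR2 on primary human umbilical vein endothelial cells, fitted in both directions relative to DMSO. Parallel cultures received SRB staining (560 nm) for overt cytotoxicity.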

Read-out in assay [18]: Human Leukocyte Antigen - DR isotype (HLADR), HLA-DRA (gene 3122)
Nature of the assay: BSK_BE3C_HLADR: BioMAP Diversity Plus: BE3C Assay for Human Leukocyte Antigen - DR isotype (HLADR) Biomarker Activity (AID 2283032). To be noted: primary human bronchial epithelial cells; actives raise or lower the signal. In short, it runs like this:
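Primary human bronchial epithelial cells (BE3C); 24 h chemical exposure; HLA-DR by ELISA; bidirectional curve fit vs DMSO baseline.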

A short description of assay [19]: BSK_4H_SRB: Viability Assessment in the BioMAP Diversity Plus: 4H Assay (AID 2283027).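 Note: cells exposed to compound for 24 h before staining.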 The note with it: primary human endothelial cells (HUVEC). In a few lines:
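Cytotoxicity read-out in primary human endothelial cells: after 24 h compound exposure, cells were TCA-fixed (10%), stained with 0.1% SRB and absorbance taken at 560 nm. Values fitted in both directions relative to DMSO.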

Inconclusive results are not listed. Activity calls are given as the source filed them. Rule for the calls, unless noted: active = hit-call score of the fitted dose curve at least 0.9, where 1 is the maximum; inactive = score below 0.9.

Sequence of human Vitamin D Receptor (VDR), VDR (gene 7421) (P11473 whole entry, looked up, the tested form may be a part): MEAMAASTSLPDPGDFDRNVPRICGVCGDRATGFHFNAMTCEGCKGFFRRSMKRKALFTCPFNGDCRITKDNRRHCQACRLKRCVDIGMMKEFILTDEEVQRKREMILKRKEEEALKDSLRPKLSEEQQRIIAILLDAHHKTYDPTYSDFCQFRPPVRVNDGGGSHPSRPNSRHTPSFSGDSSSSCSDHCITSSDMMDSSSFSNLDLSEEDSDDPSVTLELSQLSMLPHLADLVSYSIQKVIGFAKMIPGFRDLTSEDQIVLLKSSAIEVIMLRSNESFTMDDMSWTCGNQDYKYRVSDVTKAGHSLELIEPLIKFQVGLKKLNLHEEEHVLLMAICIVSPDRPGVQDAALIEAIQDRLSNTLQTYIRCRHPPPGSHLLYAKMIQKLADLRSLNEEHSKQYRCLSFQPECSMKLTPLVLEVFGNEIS
Sequence of E-selectin (Homo sapiens) (P16581 whole entry, looked up): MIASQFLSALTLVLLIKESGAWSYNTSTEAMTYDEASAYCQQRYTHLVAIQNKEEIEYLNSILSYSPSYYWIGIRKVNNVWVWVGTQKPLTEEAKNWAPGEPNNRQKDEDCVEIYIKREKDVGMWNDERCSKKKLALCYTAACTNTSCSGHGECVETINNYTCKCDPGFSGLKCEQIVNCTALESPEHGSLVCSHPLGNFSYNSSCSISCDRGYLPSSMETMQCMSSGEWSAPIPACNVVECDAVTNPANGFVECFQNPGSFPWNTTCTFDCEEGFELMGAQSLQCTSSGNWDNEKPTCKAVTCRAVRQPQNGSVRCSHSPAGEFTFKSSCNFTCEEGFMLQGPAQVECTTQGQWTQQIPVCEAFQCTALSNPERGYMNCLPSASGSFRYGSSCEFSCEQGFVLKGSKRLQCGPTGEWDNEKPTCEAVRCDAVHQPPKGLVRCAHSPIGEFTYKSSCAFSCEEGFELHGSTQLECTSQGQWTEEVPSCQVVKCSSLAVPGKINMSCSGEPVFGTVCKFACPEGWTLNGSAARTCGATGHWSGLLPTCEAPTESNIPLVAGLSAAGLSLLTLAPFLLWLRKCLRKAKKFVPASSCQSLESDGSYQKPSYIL

For the compound `CC(C)c1c(C(=O)Nc2ccccc2)c(-c2ccccc2)c(-c2ccc(F)cc2)n1CC[C@@H](O)C[C@@H](O)CC(=O)O`, the outcome in [1] was inactive.
For the compound `FC(F)(F)C(F)(F)C(F)(F)C(F)(F)I`, the compound was called inactive in [1].
Take `CCOC(=O)c1nc(C(Cl)(Cl)Cl)n(-c2ccc(Cl)cc2Cl)n1`: the AC50 in assay [2] was 2.11 µM (active). Further, in [1], the compound was called inactive.
Take `COc1ccc(C#N)cc1`: the result in [1] was inactive.
Take `O=C(NO)c1ccccc1`: the result in assay [3], in [4], in [5], in assay [6], in assay [7] and in assay [8] was inactive. Besides, the outcome in assay [9], in assay [1], in assay [10], in assay [11], in assay [12] and in assay [13] was inactive. The result in assay [14], in assay [15], in assay [16], in assay [17] and in assay [18] was inactive.
`Oc1c(Cl)ccc(Cl)c1Cl`: the compound was classed as inactive in [1].
For `CCCCCCCC(OC)OC`, the result in assay [1] was inactive.
Take `O=C(C=C(O)C(F)(F)F)C(F)(F)F`: the result in [1] was inactive.
For the compound `O=C(OC(=O)C(F)(F)C(F)(F)F)C(F)(F)C(F)(F)F`, the result in assay [2] and in assay [1] was inactive.
On to `O=C(F)C(F)(F)C(F)(F)C(F)(F)C(=O)F`, for which the call in assay [1] was inactive.
Regarding `Cc1ccc(C)c(S(=O)(=O)O)c1`, the call in [2] and in assay [1] was inactive.
Turning to `CCCCCCCCCCCCCCCC(=O)OC`, the compound was called inactive in assay [2] and in [1].
On to `C=CC(=C)CC/C=C(\C)CCC=C(C)C`, for which the outcome in assay [3], in assay [4], in [5], in [6], in [7] and in assay [8] was inactive. In addition, the result in assay [9], in assay [10], in assay [12], in assay [13], in [19] and in assay [14] was inactive. Also, the outcome in assay [15], in [16], in assay [17] and in assay [18] was inactive. Besides, in assay [11], the AC50 was 6.95 nM (active).
Take `OCC1CCC(CO)CC1` (stereo not drawn): in assay [1], the call was inactive.
Turning to `CCCCCCCCC(C)=O`, in assay [1], the outcome was inactive.
With `NNC(=O)CCCCC(=O)NN`, the call in assay [2] and in assay [1] was inactive.
With `COC(=O)C(F)(F)C(F)(F)C(F)(F)C(F)(F)C(F)(F)F`, in [1], the result was inactive.
`COC(O)c1ccccc1` (stereo not drawn): the compound was classed as inactive in assay [2] and in assay [1].
Turning to `O=C(c1ccccc1)c1ccccc1`, the outcome in [3], in [4], in assay [5], in assay [6], in assay [7] and in assay [8] was inactive. Further, the result in assay [9], in [1], in [10], in assay [11], in assay [12] and in assay [13] was inactive. The result in [14], in [15], in [16], in [17] and in assay [18] was inactive.

Source of the values: PubChem BioAssay (EPA / NIEHS).
